Laboratory results: PubChem BioAssay
The source made the active and inactive calls.

Assays:
[1] = target: Albumin (Bos taurus) (UniProt P02769); test: bovine serum albumin binders on microarray, profiling panel, artefact control for SMM control protein annotation, biochemical, small-molecule microarray, Alexa647 label, 635/667 nm fluorescence (AID 1118); conditions: BSA-A647 binding, fluorescence 635 nm, higher = more signal;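 note: score merges 667 nm emission intensity and signal-to-noise per printed compound spot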
[2] = small-molecule microarray binders of probe aXIP, primary screen, biochemical, NeuroSMM set, 635/667 nm fluorescence (AID 1119); conditions: higher = more signal, called active from +8 up or from −8 down;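 note: probe is the protein aXip251-270 applied at 1 µg/mL to compound-printed slides; binding of probe to printed compounds measured as 667 nm fluorescence plus signal to noise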
[3] = small-molecule binders of probe aNOTCH3, primary screen, biochemical, small-molecule microarray, 635/667 nm fluorescence (AID 1120); conditions: higher = more signal;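 note: probe is a biotin-tagged antibody raised against NOTCH3 rather than NOTCH3 protein; score merges spot fluorescence near 667 nm with spot signal to noise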
[4] = small-molecule binders of probe aNOTCH2, primary screen, biochemical, small-molecule microarray, 635/667 nm fluorescence (AID 1121); conditions: higher = more signal;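 note: score merges feature fluorescence read at 667 nm with its signal to noise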
[5] = target: Carbonic anhydrase 2 (Homo sapiens) (UniProt P00918); test: CAII small-molecule binders, profiling panel, biochemical, small-molecule microarray, Alexa647-labelled CAII (AID 1122); conditions: CAII-A647 binding fluorescence, higher = more signal
[6] = COS7 lysate on small-molecule microarray, probe aHis, 635 nm (AID 1123); conditions: COS7 cell lysate, fluorescence, higher = more signal;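 note: z-score combines 667nm fluorescence intensity with signal-to-noise per printed compound spot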
[7] = compound binding in COS7 lysate, probe aLAP1, primary screen, cell lysate, small-molecule microarray (AID 1124); conditions: probe aLAP1, fluorescence, higher = more signal;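 note: lysate comes from COS7 cells expressing LAP1 and is applied at 0.3 µg/mL; score merges spot fluorescence near 667 nm with signal-to-noise over triplicate slides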
[8] = system: Sam68 (KHDRBS1); test: Sam68 small-molecule binders, primary screen, biochemical, small-molecule microarray, 635 nm fluorescence (AID 1125); conditions: small-molecule microarray binding, higher = more signal;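 note: score merges 667 nm channel intensity with signal to noise over triplicate slides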
[9] = system: Chordin-like protein 2 (CHRDL2); test: CHRDL2 small-molecule binders, primary screen, biochemical, small-molecule microarray, 635 nm fluorescence (AID 1126); conditions: small-molecule microarray binding, fluorescence 635 nm; higher = more signal;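 note: printed compound slides probed with Chrdl2 protein at 4 µg/mL for 1 h at 4 C; score merges 667 nm emission intensity with signal to noise over three replicate slides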
[10] = target: Concanavalin-A (Canavalia ensiformis) (UniProt P02866); test: ConA small-molecule binders, primary screen, artefact control for SMM control protein annotation, biochemical, small-molecule microarray, Alexa647 label, 635 nm (AID 1127); conditions: ConA-A647 binding fluorescence, higher = more signal;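 note: z combines 667 nm emission intensity with signal-to-noise across three replicate slides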
[11] = anti-His antibody binders, primary screen, artefact control for SMM control protein annotation, biochemical, small-molecule microarray, 635 nm fluorescence (AID 1128); conditions: anti-His Alexa647 antibody binding, higher = more signal;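 note: score merges feature fluorescence with signal-to-noise for each printed compound spot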
[12] = system: Human papillomavirus type 1a E7 protein (residues 1-88); test: HPV1a E7 small-molecule binders, primary screen, biochemical, small-molecule microarray, residues 1-88, 635 nm (AID 1129); conditions: small-molecule microarray binding, fluorescence 635 nm; higher = more signal
[13] = target: Focal adhesion kinase 1 (Homo sapiens) (UniProt Q05397); test: small-molecule microarray binders of FAK, primary screen, biochemical, 635/667 nm fluorescence, BSA, DTT (AID 1130); conditions: PTK2 binding, 635 nm fluorescence, higher = more signal;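 note: composite of spot emission at 667 nm and signal to noise over triplicate slides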
[14] = system: Fibrinogen (Alexa647-labelled); test: fibrinogen binders on compound microarrays, profiling panel, artefact control for SMM control-protein annotation, biochemical, small-molecule microarray, 635/667 nm fluorescence (AID 1131); conditions: fibrinogen-A647 binding fluorescence, higher = more signal;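 note: z-score merges 667 nm fluorescence with per-spot signal-to-noise over triplicate slides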
[15] = target: Follistatin (Homo sapiens) (UniProt P19883); test: follistatin binders on small-molecule microarrays, primary screen, biochemical, small-molecule microarray, 635/667 nm fluorescence (AID 1132); conditions: FST binding, 635 nm fluorescence, higher = more signal
[16] = target: Fibroblast growth factor 2 (Homo sapiens) (UniProt P09038); test: FGF2 binders on small-molecule microarrays, primary screen, biochemical, small-molecule microarray, 635/667 nm fluorescence (AID 1133); conditions: small-molecule microarray binding, FGF2, fluorescence 635/667; higher = more signal
[17] = mitochondrial membrane potential change in A549 cells, profiling panel, cell-based, JC-1 fluorescence, basal, 24 h, 100 nL (AID 1138); conditions: higher = more signal;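 note: A549 lung adenocarcinoma cells under basal conditions with no added stimulus; test concentration not given here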
[18] = system: Lefty1; test: Lefty1 binders on small-molecule microarrays, primary screen, biochemical, small-molecule microarray, 635/667 nm fluorescence (AID 1139); conditions: small-molecule microarray binding, fluorescence 635/667; higher = more signal
[19] = system: wheat germ agglutinin (Triticum aestivum), Alexa647-labelled; test: wheat germ agglutinin binders on compound microarrays, profiling panel, artefact control for SMM control-protein annotation, biochemical, small-molecule microarray, 635/667 nm fluorescence (AID 1140); conditions: WGA-A647 binding, 635 nm fluorescence, higher = more signal;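 note: score merges 667 nm feature emission with signal to noise over triplicate slides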
[20] = target: Luciferin 4-monooxygenase (Photinus pyralis) (UniProt P08659); test: firefly luciferase enzyme inhibitors, primary screen, biochemical, luminescence, purified enzyme, 2006 set (AID 1141); conditions: SteadyGlo luminescence, 30 min, higher = more signal, called active from +8 up or from −8 down;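 note: cell-free assay with purified firefly luciferase at 100 ng per well in PBS; test concentration not given here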
Luciferin 4-monooxygenase (Photinus pyralis), sequence (P08659 whole entry, looked up): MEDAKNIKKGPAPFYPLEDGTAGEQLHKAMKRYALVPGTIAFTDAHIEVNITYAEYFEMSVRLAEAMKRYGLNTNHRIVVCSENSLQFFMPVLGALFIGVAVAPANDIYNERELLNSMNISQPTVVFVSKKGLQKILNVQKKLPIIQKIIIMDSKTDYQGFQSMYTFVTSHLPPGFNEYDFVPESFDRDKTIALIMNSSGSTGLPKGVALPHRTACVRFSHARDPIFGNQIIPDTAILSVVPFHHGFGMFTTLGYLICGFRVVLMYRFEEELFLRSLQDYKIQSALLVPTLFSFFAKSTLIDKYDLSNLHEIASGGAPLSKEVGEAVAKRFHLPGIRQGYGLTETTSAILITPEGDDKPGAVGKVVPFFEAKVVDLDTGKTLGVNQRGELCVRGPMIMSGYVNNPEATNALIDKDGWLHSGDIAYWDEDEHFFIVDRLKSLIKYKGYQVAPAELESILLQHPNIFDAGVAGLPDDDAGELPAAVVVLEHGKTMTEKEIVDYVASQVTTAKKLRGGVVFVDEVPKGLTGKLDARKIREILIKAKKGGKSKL

Focal adhesion kinase 1 (Homo sapiens), sequence (Q05397 whole entry, looked up): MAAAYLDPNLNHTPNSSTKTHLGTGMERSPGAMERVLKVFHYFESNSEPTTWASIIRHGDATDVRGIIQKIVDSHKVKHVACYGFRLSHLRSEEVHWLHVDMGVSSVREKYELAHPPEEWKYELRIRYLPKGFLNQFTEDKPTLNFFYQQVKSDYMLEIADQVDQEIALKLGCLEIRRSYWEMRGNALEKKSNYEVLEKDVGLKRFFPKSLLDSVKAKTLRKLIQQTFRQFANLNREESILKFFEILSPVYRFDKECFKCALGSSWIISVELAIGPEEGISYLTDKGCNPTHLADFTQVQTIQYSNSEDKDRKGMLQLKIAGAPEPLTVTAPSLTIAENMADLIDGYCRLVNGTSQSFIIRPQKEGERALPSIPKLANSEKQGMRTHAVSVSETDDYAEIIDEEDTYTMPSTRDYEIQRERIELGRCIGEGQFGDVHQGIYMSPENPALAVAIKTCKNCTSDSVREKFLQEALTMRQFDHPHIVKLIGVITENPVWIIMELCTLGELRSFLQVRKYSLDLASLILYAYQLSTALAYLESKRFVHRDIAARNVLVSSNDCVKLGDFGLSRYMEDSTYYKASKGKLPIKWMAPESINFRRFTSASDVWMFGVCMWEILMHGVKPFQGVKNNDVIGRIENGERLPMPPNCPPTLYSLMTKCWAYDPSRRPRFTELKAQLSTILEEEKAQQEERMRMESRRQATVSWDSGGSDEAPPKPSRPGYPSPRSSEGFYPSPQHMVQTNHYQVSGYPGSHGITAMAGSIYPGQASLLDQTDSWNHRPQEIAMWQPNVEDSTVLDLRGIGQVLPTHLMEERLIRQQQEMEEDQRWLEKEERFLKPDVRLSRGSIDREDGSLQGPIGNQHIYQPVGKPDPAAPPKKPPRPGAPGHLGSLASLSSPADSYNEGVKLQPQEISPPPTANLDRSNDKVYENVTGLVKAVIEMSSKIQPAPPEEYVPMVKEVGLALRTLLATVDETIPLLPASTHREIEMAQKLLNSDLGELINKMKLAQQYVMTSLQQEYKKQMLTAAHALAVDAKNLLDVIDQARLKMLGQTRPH
Albumin (Bos taurus), sequence (P02769 whole entry, looked up): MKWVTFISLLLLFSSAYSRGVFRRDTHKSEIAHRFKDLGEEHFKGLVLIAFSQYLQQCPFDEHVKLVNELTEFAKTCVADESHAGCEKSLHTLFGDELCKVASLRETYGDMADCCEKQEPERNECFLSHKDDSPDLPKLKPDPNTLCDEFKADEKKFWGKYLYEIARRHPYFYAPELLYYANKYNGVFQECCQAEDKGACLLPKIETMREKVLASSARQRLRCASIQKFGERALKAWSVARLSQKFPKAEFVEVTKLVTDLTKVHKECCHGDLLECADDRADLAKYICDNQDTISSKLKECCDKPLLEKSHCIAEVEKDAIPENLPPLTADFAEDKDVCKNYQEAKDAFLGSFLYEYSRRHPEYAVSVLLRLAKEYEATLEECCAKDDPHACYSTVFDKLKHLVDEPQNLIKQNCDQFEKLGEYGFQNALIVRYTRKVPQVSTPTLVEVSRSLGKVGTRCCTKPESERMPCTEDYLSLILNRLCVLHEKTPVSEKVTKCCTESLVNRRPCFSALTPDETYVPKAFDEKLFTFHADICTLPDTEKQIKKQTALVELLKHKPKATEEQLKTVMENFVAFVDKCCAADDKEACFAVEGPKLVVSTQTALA
Follistatin (Homo sapiens), sequence (P19883 whole entry, looked up): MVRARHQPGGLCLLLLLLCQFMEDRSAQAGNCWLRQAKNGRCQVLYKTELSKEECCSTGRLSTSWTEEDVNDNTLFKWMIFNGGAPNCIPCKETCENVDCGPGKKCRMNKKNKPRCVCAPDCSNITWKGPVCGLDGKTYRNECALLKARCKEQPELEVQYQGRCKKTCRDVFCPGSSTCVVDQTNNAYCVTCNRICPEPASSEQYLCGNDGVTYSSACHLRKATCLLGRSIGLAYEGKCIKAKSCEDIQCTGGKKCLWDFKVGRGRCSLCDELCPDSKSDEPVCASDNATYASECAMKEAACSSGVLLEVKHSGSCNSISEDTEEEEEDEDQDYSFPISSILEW
Fibroblast growth factor 2 (Homo sapiens), sequence (P09038 whole entry, looked up): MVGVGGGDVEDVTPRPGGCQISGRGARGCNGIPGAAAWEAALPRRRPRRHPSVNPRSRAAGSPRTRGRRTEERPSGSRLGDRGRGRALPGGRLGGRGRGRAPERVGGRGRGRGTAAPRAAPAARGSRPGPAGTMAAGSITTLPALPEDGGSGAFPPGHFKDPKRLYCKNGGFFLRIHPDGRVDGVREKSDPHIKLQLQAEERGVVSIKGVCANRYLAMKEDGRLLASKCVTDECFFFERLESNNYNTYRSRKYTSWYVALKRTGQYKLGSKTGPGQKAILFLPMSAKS
Concanavalin-A (Canavalia ensiformis), sequence (P02866 whole entry, looked up): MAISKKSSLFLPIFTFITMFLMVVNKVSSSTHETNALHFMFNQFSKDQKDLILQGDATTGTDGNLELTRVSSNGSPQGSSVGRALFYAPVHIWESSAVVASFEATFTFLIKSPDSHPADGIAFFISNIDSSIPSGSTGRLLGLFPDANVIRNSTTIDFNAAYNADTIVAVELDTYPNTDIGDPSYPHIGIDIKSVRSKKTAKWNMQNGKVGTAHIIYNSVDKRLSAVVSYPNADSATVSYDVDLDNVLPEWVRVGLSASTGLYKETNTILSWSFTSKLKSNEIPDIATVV

| Structure (SMILES) | composite z-score [1] | composite Z-score [2] | composite z-score [3] | composite z-score [4] | composite z-score [5] | composite z-score [6] | composite z-score [7] | composite z-score [8] | composite z-score [9] | composite z-score [10] | composite z-score [11] | composite z-score [12] | composite z-score [13] | composite z-score [14] | composite z-score [15] | composite z-score [16] | z-score [17] | composite z-score [18] | composite z-score [19] | z-score [20] |
| --- | --- | --- | --- | --- | --- | --- | --- | --- | --- | --- | --- | --- | --- | --- | --- | --- | --- | --- | --- | --- |
| CO[C@@H]1C=CCC(=O)N2CCC[C@H]2C(=O)OC[C@@H](C)C(=O)OC[C@H]1C | -0.709 | 1.36 (inactive) | 0.138 | -0.0109 | -0.31 | -0.0865 | -0.176 | 0.465 | 1.05 | -1.08 | 0.21 | -0.565 | -0.267 | -0.294 | 1.34 | 1.33 | 2.01 | 0.925 | -0.7 | -1.1 (inactive) |
| O=C1[C@H]2[C@H]3[C@H](O)[C@H](O)CC(=NOC[C@@H](O)COCc4ccco4)[C@H]3CC[C@H]2C(=O)N1C[C@@H]1CCCO1 | -0.483 | 0.382 (inactive) | -0.0976 | -0.208 | -0.237 | -0.736 | -0.353 | 0.293 | 1.38 | -0.294 | 0.605 | 0.225 | -0.173 | -1.27 | 0.987 | 1.61 | -0.644 | 1.34 | -0.23 | 1.02 (inactive) |
| CO[C@@H]1COC(=O)[C@H](CCSC)NC(=O)CC=C[C@@H](C)COC(=O)CCC[C@H]1C | -0.978 | 1.81 (inactive) | -0.0284 | -0.147 | -0.654 | -1.31 | 1.01 | 0.973 | 1.68 | -1.11 | -0.252 | -1.17 | -0.798 | -2.26 | 1.44 | 1.97 | 0.803 | 1.84 | -0.65 | 1.05 (inactive) |
| COc1ccc(COC(=O)NN=C2C[C@@H](O)[C@@H](O)[C@@H]3[C@@H]4C(=O)N(c5ccc(F)cc5F)C(=O)[C@@H]4CC[C@H]23)cc1 | 0.446 | 3.84 (inactive) | 0.0961 | -0.157 | -0.0507 | -0.181 | 0.0054 | -0.169 | -0.293 | 0.0493 | 0.524 | -0.199 | 0.168 | 0.89 | -0.469 | 0.0314 | -0.654 | -0.773 | 0.4 | 0.732 (inactive) |
| CO[C@@H]1COC(=O)CC=C[C@@H](C)[C@@H]2C=C[C@H](O)[C@@H](COC(=O)CC=C[C@H]1C)O2 | -0.806 | 0.718 (inactive) | -0.124 | -0.166 | -0.257 | -1.01 | 0.146 | 0.141 | 1.14 | -0.629 | -0.143 | -1.07 | -0.649 | -0.616 | 1.45 | 1.3 | 1.81 | 1.66 | -0.448 | -1.35 (inactive) |
| COc1cccc([C@H]2Oc3ccc(OC)cc3C(=NOC(C)CN3CCCCc4nc(C)c(C)cc43)[C@@H]2O)c1 (stereo not given in full) | 0.604 | -0.352 (inactive) | 0.0876 | -0.106 | 0.293 | 0.47 | -0.456 | 0.523 | 0.267 | 0.653 | 1.95 | 0.195 | -0.251 | 0.755 | 0.241 | 0.414 | -0.349 | 0.341 | 0.698 | -0.404 (inactive) |
| COC(=O)CC=C[C@H](C)[C@@H](OCc1cccc(Br)c1)[C@@H](C)[C@H](OC)C1CCCCC1 | -1.15 | 0.143 (inactive) | -0.0914 | -0.124 | 0.0679 | -0.504 | -0.0998 | -0.446 | 0.652 | -1.23 | 0.0864 | -1.06 | -0.484 | -1.74 | 0.22 | -0.0877 | 1.74 | 0.525 | 0.325 | -3.27 (inactive) |
| COC(=O)CC=C[C@@H](C)[C@@H](C=NO[C@@H](C)c1cc(-c2c(C)cc(C)cc2C)no1)NS(=O)(=O)c1ccc(C)cc1 | -0.356 | -0.136 (inactive) | -0.197 | -0.115 | -0.6 | -0.238 | -0.565 | -0.723 | -0.674 | -0.985 | -1.02 | -0.888 | -0.0927 | -0.494 | -1.58 | -1.44 | -0.0778 | -1.55 | -0.665 | 1.14 (inactive) |
| C=COC[C@@H]1CN2[C@@H](CC[C@@H](C)[C@@H]2c2ccc(Br)cc2)C(=O)O1 | 0.0494 | 0.686 (inactive) | -0.161 | -0.14 | 0.0173 | 0.043 | 0.008 | -0.0284 | 0.407 | -0.563 | -0.559 | 0.151 | 0.18 | 0.212 | 0.0793 | -0.285 | -1.25 | 0.0005 | -0.0681 | 0.49 (inactive) |
| CC(=O)OC[C@H]1O[C@H](CC=NO[C@H](C)c2cn([C@H](CO)Cc3ccccc3)nn2)C=C[C@@H]1OC(C)=O | 0.376 | -0.0641 (inactive) | 0.108 | -0.0482 | -0.0934 | 0.154 | 0.0588 | 1.29 | 0.41 | 0.597 | 0.499 | 0.777 | -0.0453 | 0.0573 | 0.69 | 0.494 | -0.866 | 0.732 | 0.439 | 0.809 (inactive) |
| CC(C)=CCCC(C)=CCON=C1C[C@@H](O)[C@@H](O)[C@@H]2[C@@H]3C(=O)N(c4ccc(F)cc4F)C(=O)[C@@H]3CC[C@@H]12 | 0.572 | 0.262 (inactive) | 0.0459 | -0.14 | 0.29 | -0.217 | 0.233 | 0.51 | 1.38 | 0.339 | 0.0658 | -0.167 | 0.121 | 0.89 | 1.04 | 0.393 | -0.913 | 1.27 | 1.06 | 1.03 (inactive) |
